Shown are actives, neighbours in structure and some others; about 7.3% of the full set was active somewhere.
FMDV antiviral – blocks foot and mouth disease virus | FMDV antiviral cell-based qHTS | Potency, µM (doses to about 57.9 µM), inactives show at the top dose activity change, negative = inhibition, actives largely listed as inhibitors | 410,000 compounds, 1.2% hits | AID 1159524; calls by dose curve; tested in HEK293T cells; note: read-out not given here; potency is the fitted concentration of half-maximal effect; nearly all actives have a fitted effect of over 45% in size
VACV Venus inh – inhibitors of vaccinia virus (Venus reporter) | 330,000 compounds, 0.46% hits | Vaccinia virus Venus reporter expression, fluorescence | Potency, µM (doses to about 36.5 µM), inactives show at the highest dose activity change, negative = inhibition, usual class: inhibitors; calls by dose curve; tested in A549 cells; note: potency is the fitted concentration of half-maximal effect; nearly all actives have a fitted effect of over 30% in size
HCV inhibitor – inhibitors of hepatitis C virus infection; Huh7.5.1 HCVcc-Cre infection, luciferase reporter, 44 h; Potency, µM (doses to about 41.8 µM), inactives show at the top dose activity change, negative = inhibition, actives largely listed as inhibitors; 340,000 compounds, 3.4% hits; active = well fitted inhibition curve with a large enough effect; inconclusive = small, poorly fitted or top-dose-only effect, or another doubt; inactive = no such curve, though single readings can be large or run the other way; note: potency is the fitted concentration of half-maximal effect
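Compounds are dispensed onto cells plated 4 h earlier at 1,000 per well, with HCVcc-Cre virus (about 0.5 moi) added next. Following 44 h of culture, luminescent signal is measured for 15 sec after 15 min with substrate at room temperature.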
HCMV antiviral – blocks human cytomegalovirus replication. 410,000 compounds, 4.5% hits. activity change, negative = inhibition, % at 57.5 µM. HFF cells, HCMV-luciferase reporter, 72 h; hits give low values. AID 1259415; in the data active = activity change below about -60%; inconclusive = no clear call, values can overlap the other calls; inactive = above about -39%
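Inhibition of viral replication was scored as loss of reporter luminescence in HFFs infected with HCMV-luciferase (MOI 1 PFU/cell) for 72 h; compounds tested at 2 doses, normalized to buffer and Salinomycin controls.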
Vaccinia mCherry – inhibitors of vaccinia virus infection (mCherry reporter signal); Vaccinia virus mCherry reporter infection, fluorescence; Potency, µM (highest dose often 36.5 µM), inactives show top-dose activity change, negative = inhibition, usual class: inhibitors; 310,000 compounds, 0.63% hits; AID 720579; calls by dose curve; tested in A549 cells; note: potency is the fitted concentration of half-maximal effect; nearly all actives have a fitted effect of over 35% in size
Starred values were filed as active, the others as inactive; i = inactive; u = inconclusive; x = not tested or not shown; + = active, no number; [ ] = dose if it differs, or a comment. % is set by controls: 0 for no effect and ±100 for the full control effect.

SMILES | FMDV antiviral | VACV Venus inh | HCV inhibitor | HCMV antiviral | Vaccinia mCherry
CC(=O)NC(c1ccco1)c1cc(Cl)c2cccnc2c1O (centres undefined) | -11% | x | x | -89* | x
COc1cc(-c2cc(OC)c3c(C)oc(C)c3c(=O)c2)ccc1OC(=O)c1cccc(C)c1 | -29% | -5% | x | 8 | -12%
C=C1CC[C@@H]2[C@](C)(CO)[C@H](O)CC[C@@]2(C)[C@@H]1C/C=C1/C(=O)OC[C@H]1O | -26% | u | x | x | u
Cc1c(NC(=O)Nc2cccc(C(F)(F)F)c2)sc2nc3n(c(=O)c12)CCC(C)CC3 (centres undefined) | u | u | x | -8 | u
CCOc1cc(CNCc2ccncc2)cc(Br)c1OCc1ccccc1F | u | u | 7.9µM* | -70* | -1%[1.46 µM]
C[C@@H]1CN([C@H](C)CO)C(=O)c2c(c3ccccc3n2C)-c2ccccc2CO[C@H]1CN(C)Cc1ccccc1 | -19% | u | x | -11 | -22%
CC(C)(C)Cc1c(-c2ccc(C#N)cc2)nc2ccc(Cl)cn12 | -27% | -1% | x | 14 | -7%
CCC(=O)c1ccc(OCC(=O)Nc2cccc(S(=O)(=O)N(C)c3ccccc3)c2)cc1 | u | x | 11µM* | u | x
CCN(CC)C(=O)Oc1ccc2ccccc2c1Br | 18% | 9% | u | -89* | -3%
COCC(C)NS(=O)(=O)c1ccc(C(=O)NC(Cc2ccccc2)c2ccccc2)cc1 (centres undefined) | -11% | -17% | 2% | -11 | -24%
COc1ccc(C(=O)NC(c2ccc(OC)c(OC)c2)c2cc(Cl)c3cccnc3c2O)cc1 (centres undefined) | x | u | x | x | 4.5µM*
COc1ccc(-c2nc3c(c(=O)[nH]c(=O)n3Cc3ccccc3)n2C)cc1 | u | -6% | -1% | -7 | x
Cc1ccc(Oc2ccc(C(=O)NCc3ccncc3)cc2)cc1 | u | -7% | 3.2µM* | -83* | -28%
O=C(COC(=O)CNC(=O)c1ccco1)Nc1ncc(Cl)cc1Cl | -2% | x | 5% | -100* | x
Nc1c2c(nc3sc4c(c13)CCCC4)-c1ccccc1CC2 | -42% | u | u | u | u
CCCCS(=O)(=O)c1oc(-c2ccc(F)cc2)nc1S(=O)(=O)c1ccc(C)cc1 | 28µM* | -10%[7.34 µM] | x | -100* | -3%[7.34 µM]
CCOC(=O)Nc1ccc2nc(Sc3ccc(Cl)cc3)sc2c1 | -21% | u | 14µM* | -34 | u
O=S(=O)(c1ccc(N=C2NN=C(c3cc(F)ccc3F)CS2)cc1)N1CCOCC1 | -29% | -22% | 22µM* | -99* | u
CN1OC(C)(CC(=O)NCc2ccccc2)N=C1c1ccccc1 (centres undefined) | x | x | x | -8 | x
O=C(Nc1cccc([N+](=O)[O-])c1)c1cccc(C(=O)Nc2cccc([N+](=O)[O-])c2)c1 | -23% | u | 0% | 74 | -8%
CCOc1ccc(CCNC(=O)Cn2c(-c3cccs3)cc3ccccc32)cc1 | -1% | -13% | x | -17 | -6%
O=C(N/N=C/c1cc(Cl)cc([N+](=O)[O-])c1O)NC12CC3CC(CC(C3)C1)C2 | 22µM* | -19% | 25% | 9 | -7%
Cc1ccc2ccc[n+](Cc3ccccc3)c2c1 | -10% | -28% | u | -82* | -20%
Cc1ccc(NC(=S)NC2CCN(Cc3ccccc3)CC2)cc1C | 0% | u | 11µM* | u | -21%
CN(C(=O)Cn1cc(S(=O)(=O)Cc2ccccc2Cl)c2ccccc21)c1ccccc1 | -13% | -4% | x | 0 | -15%
SMILES | FMDV antiviral | VACV Venus inh | HCV inhibitor | HCMV antiviral | Vaccinia mCherry
Cc1ccc(NC(=O)Cn2c(=O)ccc3cc(S(=O)(=O)N4CCCC4)ccc32)cc1N(C)C | -14% | -20% | x | -1 | -28%
O=C(c1ccccc1)c1ccc2nc(-c3ccc(NC(=O)c4ccccc4Br)cc3)[nH]c2c1 | -17% | -25% | 25µM* | -25 | -23%
O=C(O)C(Cc1ccccc1)N=C(NS(=O)(=O)c1ccccc1)c1ccccc1 (centres undefined) | -14% | 9% | 6% | -2 | i
NC(=O)CC(NC(=O)Cc1cccc2ccccc12)c1ccc(NC2CCC2)c([N+](=O)[O-])c1 (centres undefined) | -18% | -9% | -3% | 4 | -13%
CN1CCN(Cc2c(O)ccc3occ(C(=O)c4ccccc4)c23)CC1 | 8% | x | u | 14 | x
COc1ccc(OC)c2sc(N(Cc3cccnc3)C(=O)c3ccco3)nc12 | -22% | -8% | x | + | -19%
CCCCNC(=O)c1nc2cc(C)c(C)cc2nc1-c1cccc(Br)c1 | x | x | x | -94* | x
Cc1ccc(S(=O)(=O)N2CCN(c3nc(-c4ccc(CN5CCOCC5)s4)nc4ccccc34)CC2)cc1 | x | -12% | x | x | -1%
CCOC(=O)c1nn(-c2ccc3c(c2)OCO3)cc1O | 46% | -13% | -1% | -101* | x
CC(C)CCn1c(NCCc2ccccc2)nc2c1c(=O)n(C)c(=O)n2C | 20µM* | u | u | -24 | u

High-throughput results as filed in PubChem.
